Sampled rows, rich in hits. Any-hit rate of the full collection: about 2.6%.
Jurkat NFkB inh: inhibitors of the PMA/ionomycin-induced NF-kB reporter in Jurkat cells | 0.53% of 330,000 active | PMA/ionomycin-induced NF-kB luciferase reporter, luminescence | AID 435003 | inhibition, % at 4 µM; in the data active means inhibition above about 50%
H9c2 protect: myocardial damage modulation in H9c2 cells | H9c2 cardiomyocytes, H2O2 injury protection, ATPLite, 2 h | AID 588492 | protection from H2O2 cell death, % at 20 µM | 0.63% of 360,000 active;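 active means compounds giving at least 50% protection of heart cells from peroxide-induced death in the single-dose screen, raw or plate-pattern-corrected value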
COUP-TFII inh: NR2F2 (human) inhibition, primary screen; P24468; HEK293T NGFI-A luciferase reporter, luminescence; inhibition, % at 8.6 µM; 0.7% of 370,000 active;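 active means inhibition above a per-plate cutoff, mean inhibition of test wells between control levels plus 3 SD, cut at about 38% in these data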;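 further: cells cotransfected with COUP-TFII expression vector driving the NGFI-A reporter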
Target sequence (P24468 whole entry, looked up): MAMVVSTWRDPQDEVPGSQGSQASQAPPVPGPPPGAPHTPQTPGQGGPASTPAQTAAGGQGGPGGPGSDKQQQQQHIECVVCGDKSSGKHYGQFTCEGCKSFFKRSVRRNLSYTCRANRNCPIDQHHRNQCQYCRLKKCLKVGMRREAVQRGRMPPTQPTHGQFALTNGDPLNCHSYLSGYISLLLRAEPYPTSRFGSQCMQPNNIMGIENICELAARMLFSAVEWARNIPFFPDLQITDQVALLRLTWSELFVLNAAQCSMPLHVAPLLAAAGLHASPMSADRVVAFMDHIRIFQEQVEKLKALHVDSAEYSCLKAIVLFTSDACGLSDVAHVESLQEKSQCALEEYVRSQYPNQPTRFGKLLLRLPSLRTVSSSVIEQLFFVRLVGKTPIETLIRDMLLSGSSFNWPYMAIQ
TAG inh: reduces triacylglycerol accumulation in H9c2 cells. Nile Red lipid (TAG) fluorescence; cells loaded with 200 µM oleic acid. inhibition, % at 12.5 µM. 0.66% of 230,000 active;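 active means pattern-corrected inhibition of lipid staining of at least 50% with the nuclear-stain viability signal not falling by more than 50%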
697 NFkB inh: lowers PMA/ionomycin-induced NF-kB signal in 697 B cells | 697 B-cell NF-kB luciferase reporter, 16 h | inhibition, % at 4 µM | 0.33% of 330,000 active | AID 435022; in the data active means inhibition above about 35%
Gli-Sufu antag: antagonists of Gli-Sufu signaling. Sufu-KO-LIGHT fibroblasts, Gli luciferase reporter luminescence. inhibition, % at 5 µM. 0.74% of 340,000 active. AID 588413;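 active means inhibition above about 55%, limit read from the data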
Gli antag conf: Gli-SUFU antagonism confirmation, single concentration. inhibition, % at 5 µM. Sufu-KO-LIGHT cells, Gli luciferase reporter, luminescence. shares compounds with Gli-Sufu antag. 40% of 2,500 active;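 active means mean inhibition at 5 µM reaching about 45%, limit read from the data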
Gli cytotox: cytotoxic in Gli-SUFU antagonist counter-screen | shares compounds with Gli-Sufu antag | Sufu-KO-LIGHT cells cytotoxicity, ATP luminescence | cytotoxicity, % at 5 µM | 32% of 2,500 active;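 active means mean cytotoxicity at 5 µM above about 25%, limit read from the data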;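 further: cells exposed to compound overnight for roughly 16 to 18 hours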
Wnt3a cs: inhibits Wnt3a reporter, counter-screen for Gli-SUFU antagonists. 20% of 2,500 active. shares compounds with Gli-Sufu antag. AID 651995. inhibition, % at 6.25 µM. Wnt-LIGHT cells, Wnt3a-driven luciferase reporter, luminescence;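 active means mean inhibition above about 25%, limit read from the data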
VP16 Luc counter: VP16 inhibition counter-screen for COUP-TFII; shares compounds with COUP-TFII inh; HEK293 Gal4-VP16 luciferase reporter, luminescence; inhibition, % at 8.5 µM; 25% of 2,500 active; AID 687007; in the data active means inhibition above about 13%
NR2F2 inh conf: confirmation of human COUP-TFII (NR2F2) inhibitors; shares compounds with COUP-TFII inh; inhibition, % at 8.5 µM; 45% of 2,500 active; HEK293 NGFI-A luciferase reporter, luminescence; AID 687008;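 active means mean inhibition over three repeats above a set limit taken from the earlier primary screen, cut at about 38% in these data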
Large screens that a line does not name were inactive (follow-up assays come after a bar, where shown).

COc1ccc(C(=O)NC2CCCc3c2cnn3-c2ccccc2F)cc1OC (stereo not drawn)	COUP-TFII inh 50, Gli-Sufu antag 56 (no result: TAG inh) | Gli antag conf inactive | Gli cytotox inactive | Wnt3a cs inactive | VP16 Luc counter inactive | NR2F2 inh conf 49
O=C(CCS(=O)(=O)c1ccccc1)Nc1cc(Cl)ccc1F	none (no result: Jurkat NFkB inh, H9c2 protect, TAG inh, 697 NFkB inh, Gli-Sufu antag)
COc1ccccc1[C@H]1C(c2ccccc2)=NN(c2ccccc2)[C@@H]1CO	none (no result: Jurkat NFkB inh, COUP-TFII inh)
COc1ccc(-c2nsc3c(N4CCCCC4C)ncnc23)cc1 (stereo not drawn)	COUP-TFII inh 97, Gli-Sufu antag 81 | Gli antag conf 91 | Gli cytotox 47 | Wnt3a cs 105 | VP16 Luc counter 88 | NR2F2 inh conf 104
C#CCOCCOCCOCCNc1nc(N2CCN(C(=O)[C@H]([C@@H](C)CC)n3cc([C@@H](N)CO)nn3)CC2)nc(N2CCN(C(=O)[C@H](CCCCN)n3cc([C@@H](N)CC(C)C)nn3)CC2)n1	none (no result: H9c2 protect, TAG inh)
Oc1c(Br)cc(/C=N/Nc2ccc(Cl)nn2)cc1Br	none (no result: TAG inh)
CCc1ccc(CCNC(=O)OCCCN2CCC3(CCC(C)CC3)C2=O)cc1 (stereo not drawn)	none (no result: Jurkat NFkB inh, H9c2 protect, TAG inh, 697 NFkB inh, Gli-Sufu antag)
O=C(OC(c1ccccc1)c1nccc2ccccc12)c1ccccc1 (stereo not drawn)	COUP-TFII inh 81, Gli-Sufu antag 65 (no result: Jurkat NFkB inh, 697 NFkB inh) | Gli antag conf 79 | Gli cytotox 28 | Wnt3a cs 92 | VP16 Luc counter 53 | NR2F2 inh conf 87
COC1=C[C@H](C(=O)NCCOC(C)=O)[C@H](C)[C@@H](c2ccccc2)CC1=O	none (no result: Jurkat NFkB inh, H9c2 protect, TAG inh, 697 NFkB inh, Gli-Sufu antag)
O=C(COc1ccc(Cl)cc1Cl)N/N=C1\CCCc2ccccc21	none
Cc1csc2ncnc(NCCc3ccccn3)c12	COUP-TFII inh 68, Gli-Sufu antag 67 | Gli antag conf 57 | Gli cytotox 29 | Wnt3a cs 27 | VP16 Luc counter inactive | NR2F2 inh conf 48
Cc1nc2c(-c3ccc(Cl)cc3)cnn2c(N)c1-c1ccc(F)cc1	COUP-TFII inh 52, Gli-Sufu antag 63 (no result: TAG inh) | Gli antag conf 81 | Gli cytotox inactive | Wnt3a cs 84 | VP16 Luc counter inactive | NR2F2 inh conf 68
Fc1ccc(-n2nnnc2-c2cnc(-c3cccs3)nc2C(F)(F)F)cc1	COUP-TFII inh 53 | Gli antag conf 56 | Gli cytotox 31 | Wnt3a cs inactive | VP16 Luc counter inactive | NR2F2 inh conf 38
Cc1nc2cc(N3CCN(C)CC3)c(NC(=O)Cc3ccccc3)cc2c(=O)n1Cc1ccccc1	COUP-TFII inh 49 | Gli antag conf 49 | Gli cytotox inactive | Wnt3a cs inactive | VP16 Luc counter inactive | NR2F2 inh conf inactive
C#CCN1C(=O)[C@]2(OC[C@@H]3Cc4ccccc4[C@@H]3C=C2C)c2ccccc21	none (no result: Jurkat NFkB inh, H9c2 protect, TAG inh, 697 NFkB inh, Gli-Sufu antag)
O[C@@H]1CN(Cc2ccc(-n3cccn3)cc2)CC[C@H]1N1CCN(c2ccccc2F)CC1	COUP-TFII inh 49, Gli-Sufu antag 59 | Gli antag conf 46 | Gli cytotox 27 | Wnt3a cs inactive | VP16 Luc counter inactive | NR2F2 inh conf inactive
Cc1ccc(-c2cc3cccc[n+]3cc2-c2ccc(C)cc2)cc1	COUP-TFII inh 66, Gli-Sufu antag 86 (no result: TAG inh) | Gli antag conf 89 | Gli cytotox 27 | Wnt3a cs 48 | VP16 Luc counter inactive | NR2F2 inh conf 54
CCN(CC)S(=O)(=O)c1ccc(S(=O)(=O)N2CCC(C(=O)NC3CCN(Cc4ccccc4)CC3)CC2)cc1	none (no result: COUP-TFII inh, TAG inh)
N/C(=N\OC(=O)c1ccccc1)c1ccccn1	none (no result: TAG inh)
COc1cccc(Cn2c(NCc3ccco3)nc3c2c(=O)n(C)c(=O)n3C)c1	COUP-TFII inh 49, Gli-Sufu antag 81 (no result: H9c2 protect, TAG inh) | Gli antag conf 80 | Gli cytotox 41 | Wnt3a cs 39 | VP16 Luc counter inactive | NR2F2 inh conf inactive
COc1ccc(C2=NOC(C(=O)NCc3ccco3)C2)cc1 (stereo not drawn)	none (no result: TAG inh)
COc1ccc(CNC(=O)Nc2nc(C(N)c3ccccc3)cs2)cc1 (stereo not drawn)	none (no result: Jurkat NFkB inh, 697 NFkB inh, Gli-Sufu antag)
Nc1ncnc2c1ncn2[C@@H]1O[C@H](CO)[C@@H](O)[C@H]1O	none
CC(=O)c1c(C)[nH]c(C(=O)OCC(=O)Nc2cccc(S(=O)(=O)N3CCCC3)c2)c1C	COUP-TFII inh 66, Gli-Sufu antag 58 (no result: TAG inh) | Gli antag conf 53 | Gli cytotox inactive | Wnt3a cs inactive | VP16 Luc counter inactive | NR2F2 inh conf inactive
Cc1ccc(Cl)cc1S(=O)(=O)N1CCC(C(=O)NC2CCN(Cc3ccccc3)CC2)CC1	COUP-TFII inh 38 (no result: TAG inh) | Gli antag conf inactive | Gli cytotox inactive | Wnt3a cs inactive | VP16 Luc counter inactive | NR2F2 inh conf 44
Nc1nonc1C(=O)NCCNCc1cc(Br)ccc1OCc1ccccc1F	COUP-TFII inh 66 | Gli antag conf inactive | Gli cytotox 34 | Wnt3a cs inactive | VP16 Luc counter 19 | NR2F2 inh conf inactive
O=S(=O)(c1ccc(Cl)cc1)N1CCN(c2ncnc3sccc23)CC1	COUP-TFII inh 47 | Gli antag conf 46 | Gli cytotox inactive | Wnt3a cs 35 | VP16 Luc counter inactive | NR2F2 inh conf inactive
Cc1nnsc1C(=O)NC1CCCc2c1cnn2-c1ccc(C(C)(C)C)cc1 (stereo not drawn)	COUP-TFII inh 65, Gli-Sufu antag 62 | Gli antag conf 59 | Gli cytotox 53 | Wnt3a cs inactive | VP16 Luc counter inactive | NR2F2 inh conf 66
CCOC(=O)N1CCN(C(=O)c2cc(COc3ccc4ncccc4c3)on2)CC1	COUP-TFII inh 58, Gli-Sufu antag 67 | Gli antag conf 51 | Gli cytotox inactive | Wnt3a cs inactive | VP16 Luc counter inactive | NR2F2 inh conf 46
CN(C)C(CNc1ncnc2sccc12)c1ccccc1 (stereo not drawn)	none
Cc1cccnc1CN1CCN(C(=O)c2cc(COc3ccc4ncccc4c3)on2)CC1	COUP-TFII inh 63, Gli-Sufu antag 62 | Gli antag conf 66 | Gli cytotox 27 | Wnt3a cs 27 | VP16 Luc counter inactive | NR2F2 inh conf 38

Screening results from PubChem BioAssay.
